Data reported in paper PMC11995724, “Antibiotic target discovery by integrated phenotypic and activity-based profiling of electrophilic fragments” (Cell chemical biology, 2025).
The campaign covered roughly 3,200 compounds. About 110 (3.4%) showed an effect of 50% or more. Many of the other results were omitted from the sample, so strong results are more common in it than they were.

Tested on: T1, V. cholerae SAD30
T1 construct: SAD30
Parameters: species or system S. aureus MSSA476 (TSB) or V. cholerae SAD30 (LB); 384-well bacterial growth screen at 25 uM, OD600 relative to DMSO control
Conditions: relative growth, OD600, LB; 25 µM; inhibitor

SMILES	% of control remaining [%]
CC(Cl)C(=O)Nc1c(C(C)C)cccc1C(C)C (stereo not shown) [4-B15, N-[2,6-bis(propan-2-yl)phenyl]-2-chloropropanamide]	91.4384
Cc1noc(C)c1COC1CCN(C(=O)C(C)Cl)C1 (stereo not drawn) [7-O14, 2-chloro-1-{3-[(3,5-dimethyl-1,2-oxazol-4-yl)methoxy]pyrrolidin-1-yl}propan-1-one]	78.3744
C=CC(=O)N1CCCC(CS(=O)(=O)NC)C1 (stereo not drawn) [2-E18, N-methyl-1-[1-(prop-2-enoyl)piperidin-3-yl]methanesulfonamide]	95.4453
Cc1ccc2nc(-c3ccc(N4C(=O)C=CC4=O)cc3)sc2c1 [10-K18, 1-[4-(6-methyl-1,3-benzothiazol-2-yl)phenyl]-2,5-dihydro-1H-pyrrole-2,5-dione]	99.1233
O=C(CCl)Cc1cc(Cl)cc(Cl)c1 [10-I15, 1-chloro-3-(3,5-dichlorophenyl)propan-2-one]	20.7286
COC(=O)c1ccc2[nH]cc(C(=O)CCl)c2c1 [10-D05, methyl 3-(2-chloroacetyl)-1H-indole-5-carboxylate]	99.1233
CS(=O)(=O)c1ccc(CNC(=O)CCl)cc1 [6-O12, 2-chloro-N-[(4-methanesulfonylphenyl)methyl]acetamide]	95.2507
CC(=O)N1CCc2cc(C(=O)C(C)Cl)ccc21 (stereo not drawn) [10-L22, 1-(1-acetyl-2,3-dihydro-1H-indol-5-yl)-2-chloropropan-1-one]	100.214
COc1ccc(CCNC(=O)CCl)cc1 [5-H12, 2-chloro-N-[2-(4-methoxyphenyl)ethyl]acetamide]	68.593
O=C(CCl)Cc1c(Cl)cccc1Cl [10-K15, 1-chloro-3-(2,6-dichlorophenyl)propan-2-one]	45.6653
CC(Cl)C(=O)N1CCN(S(=O)(=O)c2ccccc2)CC1 (stereo not drawn) [6-B12, 1-[4-(benzenesulfonyl)piperazin-1-yl]-2-chloropropan-1-one]	88.4254
COc1ccc(N2C(=O)C=CC2=O)c([N+](=O)[O-])c1 [10-L11, 1-(4-methoxy-2-nitrophenyl)-2,5-dihydro-1H-pyrrole-2,5-dione]	30.3916
CC(C)NC(=O)C(C#N)=Cc1cccs1 [8-H15, 2-cyano-N-(propan-2-yl)-3-(thiophen-2-yl)prop-2-enamide]	71.0401
COc1ccc(C=C(C#N)C(=O)Nc2cccc(C)c2)cc1 [8-M03, 2-cyano-3-(4-methoxyphenyl)-N-(3-methylphenyl)prop-2-enamide]	85.4521
Cc1ccc(S(=O)(=O)NC2CN(C(=O)CCl)C2)cc1 [5-E07, N-[1-(2-chloroacetyl)azetidin-3-yl]-4-methylbenzene-1-sulfonamide]	95.6604
CC(Cl)C(=O)Nc1ccc2c(c1)CCC2 (stereo not drawn) [5-C19, 2-chloro-N-(2,3-dihydro-1H-inden-5-yl)propanamide]	86.9181
CS(=O)(=O)Nc1ccc(C(=O)CCl)cc1 [10-D19, N-[4-(2-chloroacetyl)phenyl]methanesulfonamide]	31.3267
N#CC(=Cc1cnc(-c2ccccc2)nc1)C(=O)NCc1ccco1 [9-M14, 2-cyano-N-[(furan-2-yl)methyl]-3-(2-phenylpyrimidin-5-yl)prop-2-enamide]	95.2413
O=C(CCl)c1ccc(F)cc1F [10-I18, 2-chloro-1-(2,4-difluorophenyl)ethan-1-one]	22.7547
CN(c1ccccc1)S(=O)(=O)c1cccc(NC(=O)CCl)c1 [4-H04, 2-chloro-N-{3-[methyl(phenyl)sulfamoyl]phenyl}acetamide]	111.106
O=C1C=CC(=O)N1c1ccc2ccccc2c1 [10-D07, 1-(naphthalen-2-yl)-2,5-dihydro-1H-pyrrole-2,5-dione]	22.2872
N#CC(=Cc1cccc(-c2ccncc2)c1)C(=O)NCc1ccco1 [9-B06, 2-cyano-N-[(furan-2-yl)methyl]-3-[3-(pyridin-4-yl)phenyl]prop-2-enamide]	87.4915
CCn1nc(C)c(CN(C)C(=O)CCl)c1C [5-A10, 2-chloro-N-[(1-ethyl-3,5-dimethyl-1H-pyrazol-4-yl)methyl]-N-methylacetamide]	104.907
N#CC(=Cc1ccc2ccccc2c1)C(=O)NC(N)=O [9-K10, {2-cyano-2-[(naphthalen-2-yl)methylidene]acetyl}urea]	87.0836
COc1ccccc1CN(C)C(=O)CCl [6-C09, 2-chloro-N-[(2-methoxyphenyl)methyl]-N-methylacetamide]	89.7905
CC(C)Oc1ccc2[nH]cc(C(=O)CCl)c2c1 [10-E03, 2-chloro-1-[5-(propan-2-yloxy)-1H-indol-3-yl]ethan-1-one]	105.669
Cc1cc(C)cc(-n2c(C)cc(C(=O)CCl)c2C)c1 [10-E04, 2-chloro-1-[1-(3,5-dimethylphenyl)-2,5-dimethyl-1H-pyrrol-3-yl]ethan-1-one]	92.1099
O=C(CCl)NCCCC1CCCCC1 [6-O05, 2-chloro-N-(3-cyclohexylpropyl)acetamide]	100.256
